Test results taken from PubChem BioAssay (NCATS).
A number with no mark means an inactive call. Inconclusive results are not listed. Entries that show only a call come without a potency. Calls of active or inactive are those of the source. Unless noted, calls follow the shape of the dose curve; as a rule, active = well fitted inhibition curve with a large enough effect; inconclusive = small, poorly fitted or top-dose-only effect; inactive = no such curve, though single readings can be large or run the other way.

What was measured:
[1] = target: Cytochrome P450 1A2 (Homo sapiens) (UniProt P05177); test: p450-cyp1a2 (AID 410; calls by dose curve; also: potency is read from the fitted curve at half-maximal effect)
Chain of Cytochrome P450 1A2 (Homo sapiens) (P05177 whole entry, looked up): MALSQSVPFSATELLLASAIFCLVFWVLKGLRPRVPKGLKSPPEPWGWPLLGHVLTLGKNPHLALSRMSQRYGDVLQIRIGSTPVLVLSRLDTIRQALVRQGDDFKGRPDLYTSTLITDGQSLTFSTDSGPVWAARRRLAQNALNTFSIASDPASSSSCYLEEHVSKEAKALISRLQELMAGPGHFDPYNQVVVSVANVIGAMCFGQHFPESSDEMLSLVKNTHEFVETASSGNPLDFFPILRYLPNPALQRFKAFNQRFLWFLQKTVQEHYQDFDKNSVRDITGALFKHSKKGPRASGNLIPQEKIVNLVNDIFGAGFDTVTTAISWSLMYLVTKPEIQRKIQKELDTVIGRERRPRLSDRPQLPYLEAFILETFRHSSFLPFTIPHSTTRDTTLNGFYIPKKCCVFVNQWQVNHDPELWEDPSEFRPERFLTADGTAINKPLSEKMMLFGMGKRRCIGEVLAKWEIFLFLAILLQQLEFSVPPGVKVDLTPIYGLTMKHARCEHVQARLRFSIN
How it was run: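 Luminescent readout of luciferin formed from Luciferin-ME by human CYP1A2; data normalized against complete inhibition by 57 uM furafylline. Enzyme 20nM, substrate 100uM at Km, 100mM KPO4 buffer, 60 min reaction at room temperature.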

[2] = target: Glucocorticoid receptor (Homo sapiens) (UniProt P04150); test: GR-EFC Redistribution (AID 451; calls by dose curve; also: potency is read from the fitted curve at half-maximal effect); conditions: CHO-K1 GR-EFC translocation, beta-gal luminescence, 2 h
Chain of Glucocorticoid receptor (Homo sapiens) (P04150 whole entry, looked up, the tested form may be a part): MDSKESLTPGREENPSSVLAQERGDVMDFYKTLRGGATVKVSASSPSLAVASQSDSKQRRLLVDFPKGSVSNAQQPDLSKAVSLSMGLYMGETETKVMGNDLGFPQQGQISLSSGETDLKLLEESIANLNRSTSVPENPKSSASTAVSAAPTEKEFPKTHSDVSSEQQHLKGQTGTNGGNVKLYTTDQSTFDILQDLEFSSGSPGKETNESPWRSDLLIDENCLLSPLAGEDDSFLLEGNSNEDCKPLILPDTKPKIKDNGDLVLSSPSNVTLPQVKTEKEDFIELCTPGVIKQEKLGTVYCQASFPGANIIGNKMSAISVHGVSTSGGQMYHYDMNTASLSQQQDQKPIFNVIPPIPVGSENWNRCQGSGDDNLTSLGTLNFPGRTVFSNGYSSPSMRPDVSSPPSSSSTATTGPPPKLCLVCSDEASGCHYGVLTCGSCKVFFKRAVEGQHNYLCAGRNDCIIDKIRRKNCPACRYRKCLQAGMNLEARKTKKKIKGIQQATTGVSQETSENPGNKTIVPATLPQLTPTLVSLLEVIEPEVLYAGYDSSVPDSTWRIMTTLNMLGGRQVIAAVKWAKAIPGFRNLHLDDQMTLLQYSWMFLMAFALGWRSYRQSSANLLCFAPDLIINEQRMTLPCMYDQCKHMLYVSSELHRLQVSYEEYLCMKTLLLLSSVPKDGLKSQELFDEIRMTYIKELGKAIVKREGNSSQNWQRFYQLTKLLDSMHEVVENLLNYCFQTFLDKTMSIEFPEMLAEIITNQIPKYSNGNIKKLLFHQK
How it was run: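 CHO-K1 cells stably expressing nuclear-localized β-gal enzyme acceptor and GR fused C-terminally to the enzyme donor fragment; ligand-driven nuclear translocation restores β-gal by complementation. Compounds titrated up to 46 uM final, 2 h at 37 °C; luminescence read.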

[3] = target: Mitogen-activated protein kinase 10 (Mus musculus) (UniProt Q61831); test: JNK3 AlphaScreen Assay (AID 530; active = well fitted curve in either direction with a large enough effect, not every such curve was filed as active;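 also: kinase came from lysate of stimulated human HepG2 cells; signal reports phosphorylation of biotinylated GST-cJun 1-79 at Ser73 with 10 µM ATP; series mostly up to about 57 µM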)
How it was run: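 Inhibitors reduce antibody binding to phosphorylated biotin-cJun, lowering AlphaScreen luminescence. Lysates from HepG2 cells pre-activated by IL-1beta plus TNF-alpha supplied JNK3; compounds were titrated.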

[4] = target: 3',5'-cyclic-AMP phosphodiesterase 4B (Homo sapiens) (UniProt Q07343); test: qHTS Assay for Inhibitors of PDE-IV (AID 607; active = well fitted activation curve with a large enough effect in the main read-out, with a control signal flat, not every such curve was filed as active)
Chain of 3',5'-cyclic-AMP phosphodiesterase 4B (Homo sapiens) (Q07343 whole entry, looked up): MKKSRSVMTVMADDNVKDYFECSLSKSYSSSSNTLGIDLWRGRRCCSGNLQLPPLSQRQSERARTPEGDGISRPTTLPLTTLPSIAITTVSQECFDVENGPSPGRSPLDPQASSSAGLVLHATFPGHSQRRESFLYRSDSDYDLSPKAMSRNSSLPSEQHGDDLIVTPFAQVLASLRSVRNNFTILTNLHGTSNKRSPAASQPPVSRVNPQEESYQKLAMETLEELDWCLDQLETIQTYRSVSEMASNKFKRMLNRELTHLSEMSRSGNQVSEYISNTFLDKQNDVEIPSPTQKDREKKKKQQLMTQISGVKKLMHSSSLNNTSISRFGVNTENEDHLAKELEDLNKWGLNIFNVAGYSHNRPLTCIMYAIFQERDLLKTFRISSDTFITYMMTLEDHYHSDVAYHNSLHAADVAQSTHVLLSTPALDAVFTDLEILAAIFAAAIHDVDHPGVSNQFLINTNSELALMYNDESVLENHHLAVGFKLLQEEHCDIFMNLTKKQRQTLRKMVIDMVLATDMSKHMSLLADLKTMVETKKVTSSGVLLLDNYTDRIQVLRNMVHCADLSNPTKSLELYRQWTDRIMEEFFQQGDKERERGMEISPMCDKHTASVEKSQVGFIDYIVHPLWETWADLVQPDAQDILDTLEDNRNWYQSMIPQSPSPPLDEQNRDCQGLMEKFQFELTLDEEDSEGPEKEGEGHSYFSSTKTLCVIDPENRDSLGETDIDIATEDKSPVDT
How it was run: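 ACTOne HEK293 cells carry a modified cAMP-gated CNG channel and express endogenous PDE4; plated 1000 cells/well, compounds up to 22.9 uM final. Membrane-potential dye fluorescence (ex 535/em 590) was read; parental cells received 10 uM forskolin + 100 uM RO 20-1724.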

[5] = target: Cytochrome P450 2C9 (Homo sapiens) (UniProt P11712); test: qHTS Assay for Inhibitors and Substrates of Cytochrome P450 2C9 (AID 883); also: nearly all actives have a fitted effect of over 60% in size
Chain of Cytochrome P450 2C9 (Homo sapiens) (P11712 whole entry, looked up): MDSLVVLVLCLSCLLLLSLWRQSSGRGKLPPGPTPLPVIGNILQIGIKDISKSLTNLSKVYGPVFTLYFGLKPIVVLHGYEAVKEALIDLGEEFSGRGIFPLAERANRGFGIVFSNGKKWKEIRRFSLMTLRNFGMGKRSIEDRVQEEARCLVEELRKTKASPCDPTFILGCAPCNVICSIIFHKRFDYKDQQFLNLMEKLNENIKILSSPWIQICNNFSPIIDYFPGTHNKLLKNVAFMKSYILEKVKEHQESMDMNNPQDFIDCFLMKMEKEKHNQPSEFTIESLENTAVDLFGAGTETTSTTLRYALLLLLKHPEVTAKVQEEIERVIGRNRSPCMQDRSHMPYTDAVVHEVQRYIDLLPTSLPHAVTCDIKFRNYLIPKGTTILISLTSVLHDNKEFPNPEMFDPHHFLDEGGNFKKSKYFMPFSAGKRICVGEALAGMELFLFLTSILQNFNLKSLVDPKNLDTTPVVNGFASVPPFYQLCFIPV
How it was run: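 Human CYP2C9 (10nM) hydroxylated Luciferin-H (100uM, at its KM) to luciferin in 25mM KPO4. Compound was preincubated 10 min at 37C, then NADPH regeneration started a 60 min reaction at 37C. Luminescence was read after detection reagent, normalized to 57uM sulphaphenazole.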

[6] = target: Cytochrome P450 2D6 (Homo sapiens) (UniProt P10635); test: qHTS Assay for Inhibitors and Substrates of Cytochrome P450 2D6 (AID 891);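 also: luciferin methyl ether substrate demethylated by CYP2D6 with NADPH regeneration; nearly all actives have a fitted effect of over 60% in size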
Chain of Cytochrome P450 2D6 (Homo sapiens) (P10635 whole entry, looked up): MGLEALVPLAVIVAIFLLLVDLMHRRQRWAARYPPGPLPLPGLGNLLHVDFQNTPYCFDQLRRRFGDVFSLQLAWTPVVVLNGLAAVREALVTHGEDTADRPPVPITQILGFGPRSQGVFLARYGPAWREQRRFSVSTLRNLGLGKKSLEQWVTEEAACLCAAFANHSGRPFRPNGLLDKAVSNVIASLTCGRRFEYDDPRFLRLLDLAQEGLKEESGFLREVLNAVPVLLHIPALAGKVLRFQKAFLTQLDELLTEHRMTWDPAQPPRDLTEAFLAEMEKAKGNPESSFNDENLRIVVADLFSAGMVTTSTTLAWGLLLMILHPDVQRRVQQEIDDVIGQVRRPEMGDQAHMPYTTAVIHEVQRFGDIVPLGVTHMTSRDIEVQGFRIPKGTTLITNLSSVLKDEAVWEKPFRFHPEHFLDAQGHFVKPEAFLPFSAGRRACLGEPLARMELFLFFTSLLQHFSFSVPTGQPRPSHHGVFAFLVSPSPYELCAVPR
How it was run: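 Human CYP2D6 (5 nM) with 30 uM Luciferin-ME EGE (at Km) in 100 mM KPO4, compound preincubated 10 min, then NADPH regeneration system for 60 min at room temperature. Luciferin read by luminescence; normalized to 1.43 uM quinidine.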

[7] = target: Cytochrome P450 2C19 (Homo sapiens) (UniProt P33261); test: qHTS Assay for Inhibitors and Substrates of Cytochrome P450 2C19 (AID 899); also: nearly all actives have a fitted effect of over 60% in size
Chain of Cytochrome P450 2C19 (Homo sapiens) (P33261 whole entry, looked up): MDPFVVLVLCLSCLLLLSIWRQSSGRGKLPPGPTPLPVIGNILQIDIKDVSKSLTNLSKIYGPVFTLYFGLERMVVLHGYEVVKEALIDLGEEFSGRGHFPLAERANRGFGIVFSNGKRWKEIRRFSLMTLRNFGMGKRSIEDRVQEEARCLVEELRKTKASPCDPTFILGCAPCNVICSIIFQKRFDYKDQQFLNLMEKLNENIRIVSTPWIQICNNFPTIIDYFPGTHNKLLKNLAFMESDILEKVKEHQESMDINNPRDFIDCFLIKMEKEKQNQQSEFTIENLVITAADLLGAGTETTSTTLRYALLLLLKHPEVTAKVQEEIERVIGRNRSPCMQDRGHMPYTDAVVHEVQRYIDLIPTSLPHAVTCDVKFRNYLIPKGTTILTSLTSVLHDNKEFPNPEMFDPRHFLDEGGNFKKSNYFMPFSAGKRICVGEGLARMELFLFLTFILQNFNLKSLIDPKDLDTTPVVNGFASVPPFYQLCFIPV
How it was run: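 Human CYP2C19 (5nM) with Luciferin-H EGE at 10uM (its KM) in 50mM KPO4 was preincubated with compound for 10 min at 37C. NADPH regeneration started a 60 min 37C reaction. Luciferin was read by luminescence, normalized to 57uM ketoconazole.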

[8] = target: Glucocorticoid receptor (Homo sapiens) (UniProt P04150); test: GR-GFP Redistribution (AID 450;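 active = compounds whose dose series gives a full or clear partial fitted curve of increased nuclear translocation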; also: potency is read from the fitted curve at half-maximal effect)

Question: For `CC(C)[C@@H](CC(=O)N[C@@H]1CCNC[C@H]1C(=O)N[C@H](CC(=O)N[C@@H](CCC(=O)O)CC(=O)O)Cc1c[nH]c2ccccc12)NC(=O)C[C@H](Cc1c[nH]c2ccccc12)NC(=O)[C@@H]1CCCC[C@H]1N`, which Potency [1] is on record?
Answer: inactive

Question: And the Potency [2]?
Answer: > 46 µM

Question: And the Potency [3]?
Answer: inactive

Question: What about the Potency [4] of the same compound?
Answer: inactive

Question: And the Potency [5]?
Answer: inactive

Question: And the Potency [6]?
Answer: inactive

Question: What about the Potency [7] of the same compound?
Answer: inactive

Question: With `CC(C)[C@@H](CC(=O)N[C@@H]1CCCC[C@H]1C(=O)N[C@H](CC(=O)N[C@@H](CCC(=O)O)CC(=O)O)Cc1ccccc1)NC(=O)C[C@H](Cc1c[nH]c2ccccc12)NC(=O)[C@@H]1CCCC[C@H]1N` as the compound, how does the Potency [1] read?
Answer: inactive

Question: What about the Potency [2] of the same compound?
Answer: > 46 µM

Question: What about the Potency [3] of the same compound?
Answer: inactive

Question: And the Potency [4]?
Answer: inactive

Question: And the Potency [5]?
Answer: inactive

Question: And the Potency [6]?
Answer: inactive

Question: And the Potency [7]?
Answer: inactive

Question: For `CC(=O)c1c(O)c(C)c(O)c2c1OC1=CC(=O)[C@H](C(C)=O)C(=O)[C@]12C`, which Potency [1] is on record?
Answer: 3.16 µM (active)

Question: What about the Potency [8] of the same compound?
Answer: > 46 µM

Question: And the Potency [2]?
Answer: > 46 µM

Question: And the Potency [4]?
Answer: inactive

Question: And the Potency [6]?
Answer: inactive

Question: And the Potency [7]?
Answer: inactive

Question: Which Potency [1] does the source give for `CC(C)[C@@H](CC(=O)N[C@@H]1CCCC[C@H]1C(=O)N[C@H](CC(=O)N[C@@H](CCC(=O)O)CC(=O)O)Cc1c[nH]c2ccccc12)NC(=O)C[C@H](Cc1c[nH]c2ccccc12)NC(=O)[C@@H]1CCCC[C@H]1N` here?
Answer: inactive

Question: And the Potency [2]?
Answer: > 46 µM

Question: What about the Potency [3] of the same compound?
Answer: inactive

Question: What about the Potency [4] of the same compound?
Answer: inactive

Question: And the Potency [5]?
Answer: inactive

Question: And the Potency [6]?
Answer: inactive

Question: And the Potency [7]?
Answer: inactive

Question: Which results are given for `CC(C)C[C@@H](CC(=O)N[C@@H](CCC(=O)O)CC(=O)O)NC(=O)[C@@H]1CCCC[C@H]1NC(=O)C[C@@H](NC(=O)C[C@H](CO)NC(=O)[C@@H]1CNCC[C@H]1N)C(C)C`?
Answer: Potency [1]: inactive; Potency [2]: > 46 µM; Potency [3]: inactive; Potency [4]: inactive

Question: Which Potency [1] does the source give for `C/C(=C\COc1cc(=O)[nH]c2ccccc12)CC[C@@H](O)C(C)(C)O` here?
Answer: 20 µM (active)

Question: And the Potency [8]?
Answer: > 46 µM

Question: And the Potency [3]?
Answer: inactive

Question: And the Potency [4]?
Answer: inactive

Question: What about the Potency [5] of the same compound?
Answer: inactive

Question: What about the Potency [6] of the same compound?
Answer: inactive

Question: What about the Potency [7] of the same compound?
Answer: inactive

Question: What does the source list for `CC(C)C[C@@H](CC(=O)N[C@@H](CCC(=O)O)CC(=O)O)NC(=O)[C@@H]1CNCC[C@H]1NC(=O)C[C@@H](NC(=O)C[C@H](CO)NC(=O)[C@@H]1CCCC[C@H]1N)C(C)C`?
Answer: Potency [1]: inactive; Potency [2]: > 46 µM; Potency [3]: inactive; Potency [4]: inactive; Potency [5]: inactive; Potency [6]: inactive

Question: How did the Potency [1] turn out when `CC(C)C[C@@H](CC(=O)N[C@@H](CCC(=O)O)CC(=O)O)NC(=O)[C@@H]1CCCC[C@H]1NC(=O)C[C@H](CCCN)NC(=O)C[C@H](CO)NC(=O)[C@@H]1CNCC[C@H]1N` was run?
Answer: inactive

Question: And the Potency [2]?
Answer: > 46 µM

Question: And the Potency [3]?
Answer: inactive

Question: And the Potency [4]?
Answer: inactive

Question: How did the Potency [1] turn out when `NCCC[C@@H](CC(=O)N[C@@H]1CCNC[C@H]1C(=O)N[C@H](CC(=O)N[C@@H](CCC(=O)O)CC(=O)O)Cc1ccccc1)NC(=O)C[C@H](Cc1ccccc1)NC(=O)[C@@H]1CNCC[C@H]1N` was run?
Answer: 31.6 µM (active)

Question: What about the Potency [2] of the same compound?
Answer: > 46 µM

Question: What about the Potency [3] of the same compound?
Answer: inactive

Question: And the Potency [4]?
Answer: inactive

Question: And the Potency [5]?
Answer: inactive

Question: And the Potency [6]?
Answer: inactive

Question: And the Potency [7]?
Answer: inactive

Question: How did the Potency [1] turn out when `CC(C)C[C@@H](CC(=O)N[C@@H](CCC(=O)O)CC(=O)O)NC(=O)[C@@H]1CNCC[C@H]1NC(=O)C[C@H](CCCN)NC(=O)C[C@H](Cc1ccccc1)NC(=O)[C@@H]1CCCC[C@H]1N` was run?
Answer: 25.1 µM (active)

Question: And the Potency [2]?
Answer: > 46 µM

Question: What about the Potency [3] of the same compound?
Answer: inactive

Question: And the Potency [4]?
Answer: inactive

Question: And the Potency [5]?
Answer: inactive

Question: And the Potency [6]?
Answer: inactive

Question: And the Potency [7]?
Answer: inactive

Question: With `CC(C)[C@@H](CC(=O)N[C@@H]1CCNC[C@H]1C(=O)N[C@H](CC(=O)N[C@@H](CCC(=O)O)CC(=O)O)Cc1c[nH]c2ccccc12)NC(=O)C[C@H](CO)NC(=O)[C@@H]1CCCC[C@H]1N` as the compound, how does the Potency [1] read?
Answer: inactive

Question: And the Potency [2]?
Answer: > 46 µM

Question: What about the Potency [3] of the same compound?
Answer: inactive

Question: What about the Potency [4] of the same compound?
Answer: inactive

Question: What about the Potency [5] of the same compound?
Answer: inactive

Question: And the Potency [6]?
Answer: inactive

Question: And the Potency [7]?
Answer: inactive

Question: `NCCC[C@@H](CC(=O)N[C@@H]1CCCC[C@H]1C(=O)N[C@H](CC(=O)N[C@@H](CCC(=O)O)CC(=O)O)Cc1c[nH]c2ccccc12)NC(=O)C[C@H](Cc1c[nH]c2ccccc12)NC(=O)[C@@H]1CNCC[C@H]1N` was tested. Which Potency [1] did it give?
Answer: inactive

Question: And the Potency [2]?
Answer: > 46 µM

Question: And the Potency [3]?
Answer: inactive

Question: What about the Potency [4] of the same compound?
Answer: inactive

Question: What about the Potency [5] of the same compound?
Answer: inactive

Question: What about the Potency [6] of the same compound?
Answer: inactive

Question: And the Potency [7]?
Answer: inactive

Question: For `NCCC[C@@H](CC(=O)N[C@@H]1CCNC[C@H]1C(=O)N[C@H](CC(=O)N[C@@H](CCC(=O)O)CC(=O)O)Cc1c[nH]c2ccccc12)NC(=O)C[C@H](Cc1c[nH]c2ccccc12)NC(=O)[C@@H]1CCCC[C@H]1N`, which Potency [1] is on record?
Answer: inactive

Question: And the Potency [2]?
Answer: > 46 µM

Question: What about the Potency [3] of the same compound?
Answer: inactive

Question: What about the Potency [4] of the same compound?
Answer: inactive

Question: And the Potency [5]?
Answer: inactive

Question: What about the Potency [6] of the same compound?
Answer: inactive

Question: And the Potency [7]?
Answer: inactive
